Screening results: PubChem BioAssay, National Center for Advancing Translational Sciences (NCATS)
Shown is part of a subset that was picked to be rich in hits.
Pf Dd2 growth – qHTS Primary assay for Inhibitors of Plasmodium falciparum Dd2 growth in vitro. P. falciparum Dd2 growth, SYBR Green, 72 h. Potency, µM (top dose mostly 28.9 µM), for inactives: at the top dose activity, negative = inhibition, most hits filed as inhibitors. hit rate 4.3% among 120,000. AID 1347417, 2020; active = well fitted inhibition curve with a large enough effect;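 also: plate controls were DMSO vehicle for no effect and reference drug for full effect; nearly all actives have a fitted effect of over 65% in size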
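Infected erythrocytes (Dd2, 0.3% parasitemia, 2.5% hematocrit final) are added to compound in RPMI-1640/Albumax II medium, grown 72 h at 37C in low oxygen, then lysed with saponin/Triton-X containing SYBR Green and read by fluorescence.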
An asterisk follows results filed as active; i = inactive; [ ] = remark or other dose. Potency is read from the fitted curve at half-maximal effect.

SMILES | Pf Dd2 growth
O=C(NC1CCCCC1)N1C[C@@H]2C[C@H](C1)c1c(-c3ccc4ccccc4c3)ccc(=O)n1C2 | -17%
Cc1nc(CCC(=O)N2CCCC(c3nccn3CCCN(C)C)C2)n[nH]1 (configuration not stated) | -16%
COc1cccc(CN2CCC3(CC2)C(=O)NCN3Cc2ccc(Cl)cc2)c1 | -17%
COc1ccccc1-n1c(/C=C/c2c(C)n(C)c3ccccc23)nc2ccccc2c1=O | 4µM*
COc1ccc(-c2cc(N3CCC(NC(=O)c4ccc5cc[nH]c5c4)CC3)n[nH]2)cc1 | -12%
CN1CC(=O)N(C2CCCNC2)Cc2c1ncnc2N1CCCN(Cc2ccccc2)CC1 (configuration not stated) | -7%
COc1ccc(CC(=O)NC2CCN(c3cc(-c4ccc(Cl)cc4)[nH]n3)CC2)cc1OC | i
O=C(NCCC1=CCCCC1)c1ccc2c(c1)N(Cc1ccccc1F)C(=O)c1ccccc1S2=O (configuration not stated) | 13µM*
O=C(NCC(F)F)c1cc(Br)cn2ccnc12 | -12%[44.1 µM]
C[C@]1(CO)[C@H]2Cc3sc(NC(=O)c4ccco4)nc3[C@@H](CC(=O)NC3CCCC3)[C@]2(C)CC[C@H]1O | -9%
O=C(c1ccccc1)N1CCC(c2nnc3n2C(C(=O)N2CCOCC2)CC3)CC1 (configuration not stated) | 9%
O=C1NCCCCCCN(S(=O)(=O)c2ccccc2)[C@H]2CCCC[C@@H]12 | i
COc1ccc(Br)c2c1-c1nc(NC(=O)c3ccccc3SC)sc1C2 | -5%
C#CCSc1nc(-c2ccccc2)cc(-c2ccccc2)c1C#N | 6%[0.594 µM]
CCC(=O)N1CCc2cc(CNC(=O)Cc3ccc(OC)c(OC)c3)ccc21 | 23%
COCCN1C(=O)c2ccccc2C(C(=O)Nc2cc(OC)cc(OC)c2)C12CCCC2 (configuration not stated) | 11µM*
O=C(c1cncc(Cl)c1)N1CCC(c2nn(-c3ccc(F)cc3)c(=O)[nH]2)CC1 | -15%
O=C(c1ccccc1Cl)N1CCCC(c2nn(-c3cccc(Cl)c3)c(=O)[nH]2)C1 (configuration not stated) | i
CC(C)N[C@H]1C[C@@H](Cc2cc(CCO)on2)C1(C)C | -9%[44.1 µM]
Cc1nn2c(c1-c1ccccc1Oc1ccccc1)N(CC1CCOCC1)CCC2 | 7.9µM*
COc1ccc(C)cc1NC(=O)Cn1nc2n(c1=O)CCCCC2 | 9%
COc1ccc(/C=C\c2onc(C)c2S(=O)(=O)N2CCC(C(=O)Nc3cccc(OC)c3)CC2)cc1 | 8.9µM*
CC(=O)c1ccc(NC(=O)c2cnn(-c3cccc(F)c3)c2-n2cccc2)cc1 | 4%
COc1ccc(OC)c(CCNC(=O)c2cnn(-c3ccccc3Cl)c2C2CCN(C(=O)OC(C)(C)C)CC2)c1 | 7.9µM*
CCN1CCN(CCCNC(=O)c2cnn(-c3ccc(OC)cc3)c2C2CCN(C(=O)OC(C)(C)C)CC2)CC1 | -25%
SMILES | Pf Dd2 growth
COc1ccc(-c2noc([C@@H](C)NCc3ccccc3)c2C(=O)O)cc1 | i
CCc1[nH]nc(C(=O)N2CCC3(CC2)C(=O)NCCN3C)c1C | 3%
CCc1nc2c(c(-c3ccc(Cl)cc3)n1)CN(Cc1ccc(C)cc1)CC2 | -17%
COc1ccc(OCC(=O)N2CCN(CCc3ccncc3)CC2)cc1 | 19%
O=C(NC1CCCc2c1[nH]c1ccc(F)cc21)c1ccc(Br)o1 (configuration not stated) | -15%
COc1ccc(Cl)cc1C(=O)NC1CCN(c2cc(-c3cccs3)[nH]n2)CC1 | 0%
COCCC(=O)N1CCc2c(n(CCOc3ccccc3)n(-c3ccccc3)c2=O)C1 | 23%[44.1 µM]
O=C(C[C@H]1NC(=O)c2ccccc2NC1=O)Nc1ccc(C(F)(F)F)cc1 | -17%
CC(NC(=O)Cn1c(-c2cccs2)cc2cc(F)ccc21)c1ccccc1 (configuration not stated) | 1.1µM*
COc1cccc(CCN2CC[C@H]3CN(C(=O)Nc4ccc(F)cc4)CC[C@H]3CC2=O)c1OC | i
Cc1ccc(C)c(NC(=O)Cn2c(-c3ccc(F)cc3)nc(C)c(CCO)c2=O)c1 | 3%
CCOCCCNC(=O)N1CCOc2ccc(CN3CCc4ccccc4C3)cc2C1 | -5%
NC(=O)c1ccc(NC(=O)C[C@H]2NC(=O)c3ccccc3NC2=O)cc1 | 5%
CCN(CC)CCNC(=O)c1ccc(-n2c(-c3ccccc3)cc3c2CCCC3)cc1 | 7.9µM*
CC1=C(C(=O)Nc2ccccc2)C(c2cc(Br)ccc2F)n2ncc(C(=O)Nc3ccccc3)c2N1 (configuration not stated) | 1.1µM*
CN(Cc1ccccc1)C(=O)C1=NO[C@@H]2CN(Cc3ccc(F)cc3)C[C@H]12 | 17%[44.1 µM]
COCCN1C(=O)c2ccccc2C(C(=O)Nc2ccc(C)cc2Cl)C12CCCC2 (configuration not stated) | i
O=C1CCN(Cc2ccncc2)CCCC(c2nc(-c3cccnc3)no2)CCN1 (configuration not stated) | -15%
Cc1ccc(CNC(=O)c2c(Nc3c(C)cccc3C)sc(C(=O)c3ccccc3)c2N)cc1 | -4%
Cc1ccc(C)c(Cn2c3ccccc3c3cnn(CC(=O)NCC(C)c4ccccc4)c(=O)c32)c1 (configuration not stated) | 18%
O=C(O)CCC(=O)NC[C@H]1Cn2c(-c3ccc(Cl)cc3)cnc2CO1 | 12%[44.1 µM]
COc1ccc(F)c(CN2CCCC3(CCN(C(=O)c4ccsc4)C3)C2)c1 (configuration not stated) | 8%
O=C1NC(=NC2CCCC2)C2(CCCN(Cc3ccc(F)cc3)C2)N1c1cc(F)cc(F)c1 (configuration not stated) | 7.9µM*
COc1cc(/C=C(\C#N)c2nc3ccccc3[nH]2)ccc1OCc1ccc(F)cc1 | 1µM*
CCN(CC)C(=O)CC[C@@H]1CNC(=O)[C@@H]2C[C@H](NC(=O)c3ccc(N(C)C)cc3)CN12 | -4%[44.1 µM]
SMILES | Pf Dd2 growth
CN1C(=O)c2cncnc2OCC1CNC(=O)Cc1cccc(Cl)c1 (configuration not stated) | -18%[44.1 µM]
CC1=C[C@@H](CNC(=O)COCC(=O)O)[C@H](C(C)C)C[C@H]1CC(=O)N1CCCC1 | 19%[44.1 µM]
COc1ccc(/C=C/c2ccc3c(c2)C(=O)N2CC[C@H](NC(=O)COCC(=O)O)[C@H]2C(=O)N3)cc1 | -13%
COc1ccc(-c2noc(-c3nc(-c4ccccc4F)no3)n2)cc1OC | 22%
O=C(Cn1ncc2c3ccccc3n(Cc3ccccc3F)c2c1=O)NC1CCCCCC1 | -24%
CC1CCC2(CC1)OCC(C(=O)NCc1ccccc1)N2C(=O)c1cccc(Cl)c1 (configuration not stated) | i
Clc1ccc(CN2CCc3nc(N4CCN(c5ccccn5)CC4)ncc3C2)cc1 | -5%
CCCNS(=O)(=O)c1ccc(NC(=O)NCCc2nccs2)cc1 | -17%
Cc1ccc2c(c1)N1C(=O)OC[C@@H]1CCN(C(=O)NC1CCCCC1)C2 | 3%[44.1 µM]
O=C(C[C@@H]1C[C@H]2O[C@H](CNC3CCC(F)(F)CC3)[C@@H](O)[C@H]2O1)N1CCOCC1 | 7%[44.1 µM]
COc1ccc(-c2nn(-c3ccccc3)cc2CN2CCN(C)CC2)c(F)c1 | 10µM*
O=C1Nc2ccccc2CC12CCCN2CC1CCCCC1 (configuration not stated) | 7.1µM*
CN(Cc1ccc(CN2CCCC(O)(CO)C2)o1)S(C)(=O)=O (configuration not stated) | 26%
CCCn1c2ccccc2c2cnn(CC(=O)NCCN(CC)CC)c(=O)c21 | i
C[C@H]1[C@@H]2[C@@H](O)C([C@H](C)C(=O)N(C)CCC#N)CC[C@@]2(C)CC[C@@H]1NC(=O)c1ccncc1 (some centres not stated) | -12%[44.1 µM]
CCNc1ncc(CN2CCCC(CCc3cccc(C(F)(F)F)c3)C2)cn1 (configuration not stated) | 7.9µM*
CC(CCc1ccccc1)NC(=O)Cn1ncc2c3ccccc3n(Cc3ccccc3F)c2c1=O (configuration not stated) | -16%
Cc1cc(C)c(S(=O)(=O)c2nnn3c2nc(NCCCOC(C)C)c2ccccc23)c(C)c1 | -20%
CS(=O)(=O)c1ccc(N2CCN(C(=O)CC3COCCN3)CC2)c(F)c1 (configuration not stated) | -13%
